Compounds with a hit are over-represented: about 12% of the library has one in this group of screens.
G9a block – blocks human histone lysine methyltransferase G9a; G9a H3K9 monomethylation, AlphaScreen, 2 h; Q96KQ7; Potency, µM (highest dose often 102 µM), inactives show top-dose activity, negative = inhibition, actives largely listed as inhibitors; 350,000 compounds, 8.8% hits; also: % is scaled to controls: 0 for no effect and ±100 for the full control effect; nearly all actives have a fitted effect of over 75% in size
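Methyltransferase reactions run at room temperature for 2 h (20 nM enzyme, 500 nM biotin-H3K9 peptide, 20 uM SAM) after a 15 min compound preincubation; product detected by AlphaScreen beads and anti-H3K9me1 antibody.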
JMJD2A Tudor – JMJD2A Tudor domain (human) inhibition; O75164; 390,000 compounds, 4.4% hits; Potency, µM (top dose mostly 114 µM), inactives show at the top dose activity change, negative = inhibition, most hits filed as inhibitors; AlphaScreen JMJD2A-Tudor / H3K4me3 peptide binding; AID 504339; also: % is scaled to controls: 0 for no effect and ±100 for the full control effect; nearly all actives have a fitted effect of over 50% in size
L3MBTL1 inh – inhibitors of human L3MBTL1; Q9Y468; AlphaScreen L3MBTL1–H3K9me1 peptide binding; Potency, µM (doses to about 57.1 µM), for inactives: at the top dose activity, negative = inhibition, most hits filed as inhibitors; 230,000 compounds, 0.66% hits; also: % is scaled to controls: 0 for no effect and ±100 for the full control effect; nearly all actives have a fitted effect of over 60% in size
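Read-out is AlphaScreen signal from streptavidin donor and nickel chelate acceptor beads (10 ug/mL final each) bridging L3MBTL1 (50 nM) and biotinylated K9-monomethylated H3(1-15) peptide (75 nM), after 30 min compound exposure at room temperature.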
Sfp inh – blocks B. subtilis Sfp PPTase activity | Q9F4F7 | Biochemical Sfp PPTase activity, qHTS | Potency, µM, for inactives: largest response in the series, negative = inhibition, actives largely listed as inhibitors | 310,000 compounds, 3.5% hits | AID 1490;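 also: the enzyme is Sfp with the accession as filed and its product quenches rhodamine fluorescence; 0% = enzyme reaction without inhibitor and -100% = no enzyme wells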
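Buffer: 50 mM Hepes-Na pH 7.6, 10 mM MgCl2, 0.01% Nonidet P-40, 0.01% BSA. Enzyme 15 nM, pre-exposed to compound 15 min; substrates then added and fluorescence change tracked over 30 min.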
HP1b binding inh – HP1-beta chromodomain-methylated histone interaction inhibition; P83916; AlphaScreen HP1-beta / biotin-H3K9me3 peptide binding; Potency, µM (series often up to 114 µM), for the others: top-dose activity change, negative = inhibition, most hits filed as inhibitors; 390,000 compounds, 0.56% hits; also: nearly all actives have a fitted effect of over 70% in size
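Compound inhibition of the preformed complex between 50 nM HP1-beta and 50 nM biotinylated H3K9me3 peptide was read by AlphaScreen. Buffer was PBS pH 7.4 with 0.01% Tween-20. Incubations ran 30 min at room temperature, with 10 ug/mL donor/acceptor beads.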
BAZ2B block – inhibitors of human BAZ2B bromodomain; AlphaScreen BAZ2B-H3K14Ac peptide displacement; Potency, µM (top dose mostly 114 µM), for the others: top-dose activity change, negative = inhibition, usual class: inhibitors; 360,000 compounds, 4.4% hits; AID 504333; also: % is scaled to controls: 0 for no effect and ±100 for the full control effect; nearly all actives have a fitted effect of over 60% in size
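Inhibition is scored as reduced AlphaScreen emission. The BAZ2B/b-H3(5-23)K14Ac complex (50 nM each) in PBS pH 7.4, 0.01% Tween-20 meets compound (up to 110 uM) for 30 min at RT before bead addition.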
An asterisk follows results filed as active; ? = inconclusive; . = not tested or not shown; ! = repeats disagree; [ ] = remark or other dose. Calls follow the shape of the dose curve; as a rule, active = well fitted curve in the direction sought with a large enough effect; inconclusive = small, poorly fitted or top-dose-only effect, or another doubt; inactive = no such curve, though single readings can be large; an effect the other way counts as inactive or inconclusive. Potency is read from the fitted curve at half-maximal effect.

SMILES | G9a block | JMJD2A Tudor | L3MBTL1 inh | Sfp inh | HP1b binding inh | BAZ2B block
CNc1ccc([N+](=O)[O-])cc1-c1nc2ccccc2[nH]c1=O | -3.9% | -11.3% | 2.5% | 2.1% | 28.0% | -1.2%
O=[N+]([O-])c1ccc(-c2cnc(SC(c3ccccc3)c3ccccc3)[nH]2)cc1 | 12.6µM* | ? | -26.3% | 39.2% | ? | 39.8µM*
CC(C)CN(C(=O)CSc1nnc2ccccn12)c1c(N)n(CC(C)C)c(=O)[nH]c1=O | 44.7µM* | -6.0% | . | -1.0% | 9.5% | -2.3%
O=C(/C=C/c1ccc(F)cc1)NC(=S)NNC(=O)c1cnccn1 | 50.1µM* | 7.94µM* | . | 10.5% | 2.2% | 2.82µM*
CN(C)c1ccc(C(=O)c2ccccc2)cc1 | 1.2%[59 µM] | -7.2% | . | -9.8% | 35.3% | 6.5%
S=C(Nc1ccc(Oc2ccccc2)cc1)N(CCCN1CCOCC1)Cc1ccccn1 | 31.6µM* | -16.2% | ? | -75.8% | -12.8% | ?
COc1ccc(-c2nc3ccc(C(=O)NCc4ccccc4)cc3nc2-c2ccc(OC)cc2)cc1 | 27.9%[59 µM] | 24.2% | . | . | 66.6% | 0.5%
CCCCCCCC#Cc1ccccc1/C=N/S(=O)c1ccc(C)cc1 (stereo not given) | 0.794µM* | 8.91µM* | 7.9% | 25.1µM* | 171.0% | 24.6%
CCOC(=O)/C(C#N)=C/c1c(N2CCN(CC)CC2)nc2c(C)cccn2c1=O | ? | -16.0% | . | 8.0% | 24.0% | -3.0%
CNS(=O)(=O)c1ccc2c3c(cccc13)C(=O)N2 | . | 0.0% | 0.2% | 3.3% | 39.9% | 0.1%
Cn1c(=O)c2c(ncn2CCCC(=N)N2CCOCC2)n(C)c1=O | 5.3%[12.7 µM] | 50.1µM* | 7.7% | 16.4% | -7.9% | -2.3%
CCCN1CNc2c(c(=O)[nH]c(=S)n2CCc2cc(Cl)cc(Cl)c2)C1 | . | -27.2% | . | . | 27.7% | .
O=c1c(-c2ccc(F)cc2)nc2cnc(Oc3cccc(Cl)c3)nc2n1C[C@H]1CCCO1 | 0.0%[0.501 µM] | . | . | 1.8% | . | .
CC(=O)N(/C=C1\SC(=S)N(c2ccccc2)C1=O)c1ccccc1 | ? | ? | -19.0% | -9.2% | -3.5% | ?
CCc1ccc(NC(=O)c2sc3nc(C)cc(C)c3c2NC(=O)c2ccccc2)cc1 | 6.6%[59 µM] | -10.1% | . | . | 11.7% | -14.9%
Fc1ccc(CNC(=S)NCc2cccc(Cl)c2)cc1 | ? | 13.1% | . | -20.4% | 34.7% | -35.9%
CCN(CC)S(=O)(=O)c1ccc(OC)c(NC(=O)/C=C/c2ccco2)c1 | . | -5.1%[11.4 µM] | -0.4% | 25.1µM* | ? | 70.8µM*
Nc1nc(SCC(=O)Nc2ccc(F)cc2)[nH]c(=O)c1NC(=O)c1ccc(F)c(F)c1 | 79.4µM* | -3.5% | . | -4.4% | 18.0% | -21.2%
C[C@H]1[C@H](C)CC[C@]2(C(=O)O)CC[C@]3(C)C(=CCC4[C@@]5(C)CC[C@H](O)C(C)(C)[C@@H]5CC[C@]43C)[C@H]12 (stereo not given in full) | . | . | . | 44.8% | . | .
Cc1nc(C)c(-c2csc(NCc3ccccc3)n2)s1 | 50.1µM* | ? | ? | 56.2µM* | ? | 50.1µM*
COc1ccccc1NS(=O)(=O)c1cccc(NS(=O)(=O)c2ccc(Cl)c(C(=O)O)c2)c1 | . | -5.6% | -1.5% | . | 18.1% | .
CCCN(CCC)CCNC(=O)c1cc(Sc2ccc(Cl)cc2)nc2ccccc12 | -4.0%[59 µM] | -11.0% | . | . | 66.8% | 26.9%
CCCCn1cnc2c(c(-c3ccccc3)c(-c3ccccc3)n2Cc2ccco2)c1=N | . | -17.4% | -5.3% | ? | -7.9% | ?
O=[N+]([O-])c1cc([N+](=O)[O-])c(Oc2c(Cl)cccc2Cl)cc1NN1CCCCC1 | 25.1µM* | ? | 2.4% | 7.7% | ? | ?
CCc1cccc(CC)c1N(COC)C(=O)Cn1c(CC)nc2ccccc21 | ? | -10.4% | . | . | 33.2% | -2.2%
COc1ccc(C2NC(=O)C(C#N)=C(S)N2c2ccccc2)cc1OC (stereo not given) | 44.7µM* | -6.2% | 5.8% | 20µM* | 43.3% | -30.7%
COc1ccccc1NC(=O)C1CCN(S(=O)(=O)c2ccc3c(c2)oc(=O)n3C)CC1 | -3.7%[59 µM] | -17.9% | . | . | 19.9% | -1.8%
N#CCCn1cc(CNCc2cccnc2)c(-c2ccccc2)n1 | . | 8.91µM* | . | . | ? | .
CC(C)c1ccc(S(=O)(=O)NCc2ccc3c(c2)CCN3C(=O)c2ccccc2)cc1 | 9.6%[59 µM] | -17.9% | . | . | 20.2%[57 µM] | 1.6%

High-throughput results as filed in PubChem.
